Composite z-score data for ten compounds are collected here from PubChem BioAssay.

Sequence of Follistatin-related protein 3 (Homo sapiens) (O95633 whole entry, looked up): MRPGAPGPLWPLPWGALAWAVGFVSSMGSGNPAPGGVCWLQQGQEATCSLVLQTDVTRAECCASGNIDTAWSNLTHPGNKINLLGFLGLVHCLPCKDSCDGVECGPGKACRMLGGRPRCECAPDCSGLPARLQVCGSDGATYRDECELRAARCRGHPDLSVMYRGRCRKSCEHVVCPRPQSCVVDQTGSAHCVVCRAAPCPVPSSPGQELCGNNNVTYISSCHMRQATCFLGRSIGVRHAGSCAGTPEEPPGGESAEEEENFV

The assay concerns the target Follistatin-related protein 3 (Homo sapiens) (UniProt O95633). Description: compounds binding follistatin-related protein 3 – biochemical, small-molecule microarray, 635 nm fluorescence, primary screen (AID 1105).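 Further: score merges emission near 667 nm and signal to noise per printed spot across three slides.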 Conditions: FSTL3 binding, higher = more signal.
Consider `CC[C@@H]1[C@@H]2C3C(=O)N(CC)C(=O)C3CC(=O)[C@@H]2[C@H](c2ccc(C)cc2)N1S(=O)(=O)c1ccc(C)cc1` (stereo not given in full), for which the composite z-score was determined as 0.748.
Next, `C=CCNC(=O)[C@@H]1[C@H]2C(=O)O[C@H](c3ccccc3)[C@H](c3ccccc3)N2[C@H](c2ccc(O)cc2)[C@@]12C(=O)Nc1ccc(C#CCCO)cc12`: -0.459.
Next, `O=C1NC(=O)C2C1C=CC(C(O)c1ccc(-c3ccccc3)s1)N2Nc1ccccn1` (stereo not given): 0.561; `OCCCC1=CC(c2cccs2)N(Cc2cccc(OC(F)(F)F)c2)CC1` (stereo not given): -0.537; `O=C1OCC=C[C@H]2OC34C=CCN(CCN5CCOCC5)C(=O)[C@H]3N(CCCCCO)C(=O)[C@@H]4[C@@H]12` (stereo not given in full): -0.412.
Take `CCCN1C(=O)[C@@]2(Cc3ccccc3)N=C(c3ccc(OCCCO)cc3)O[C@H]2c2ccccc21`: the composite z-score came to 0.63.
With `C[N+](C)(C)CCCC[C@@H]1NC(=O)[C@@H]2C[C@H](C(=O)O)[C@H](c3cccc(OCCO)c3)N2C1=O` the figure was -0.492; with `C/C=C/[C@@H](CCn1cc([C@H](O)c2ccccc2)nn1)[Si](C)(C)c1ccc(OC)cc1`, -0.748; with `CCN(CC)c1ccc(N2CC=CC34O[C@@H]5/C=C\CCCOC(=O)C5[C@H]3C(=O)N(CCCCCCO)[C@@H]4C2=O)cc1` (stereo not given in full), -0.76.
For the compound `COC(=O)[C@@]1(Cc2ccc(OC)cc2)[C@H]2c3cc(C(=O)N4CCCC4)n(CCF)c3C[C@H]2CN1C(=O)c1ccccc1`, the composite z-score turned out to be 0.942.
